# About 2,000 (36%) of roughly 5,500 compounds were called active. Roughly 18% stayed inconclusive and do not appear here. This is one part of the list. Values without a mark were called inactive. Rule as the data show it: active = normalized growth mostly below about 0.91 (no sharp cut-off); inconclusive = no clear call, values can overlap the other calls; inactive = mostly above about 0.92.
# Test: chemical genetic growth profiling, strain panel (AID 1159580);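 also: tested at 20 µM; growth read once vehicle control cultures reached saturation at 30 °C; 1 = growth at the plate median or of vehicle wells; lower values mean less growth of the strain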
# Details: growth OD
smiles,measurement,setting,value
O=C(O)c1cc2ccccc2c(Cc2c(O)c(C(=O)O)cc3ccccc23)c1O,normalized growth,"S. cerevisiae deletion strains, locus YJR043C, strain POL32, active compounds read low",1.01
same,normalized growth,"S. cerevisiae deletion strains, locus YJR066W, strain TOR1, active compounds read low",0.819 (active)
same,normalized growth,"S. cerevisiae deletion strains, locus YKL009W, strain mrt4, active compounds read low",0.989
same,normalized growth,"S. cerevisiae deletion strains, locus YKL068W, active compounds read low",1.01
same,normalized growth,"S. cerevisiae deletion strains, locus YKL085W, strain MDH1 (second series), active compounds read low",1
same,normalized growth,"S. cerevisiae deletion strains, locus YKL085W, strain MDH1, active compounds read low",1
same,normalized growth,"S. cerevisiae deletion strains, locus YKL160W, strain elf1, active compounds read low",1
same,normalized growth,"S. cerevisiae deletion strains, locus YKR001C, strain vps1, active compounds read low",0.966
same,normalized growth,"S. cerevisiae deletion strains, locus YKR026C, strain gcn3, active compounds read low",0.998
same,normalized growth,"S. cerevisiae deletion strains, locus YKR091W, strain srl3, active compounds read low",1
same,normalized growth,"S. cerevisiae deletion strains, locus YLL001W, strain dnm1, active compounds read low",0.996
same,normalized growth,"S. cerevisiae deletion strains, locus YLL026W, active compounds read low",1
same,normalized growth,"S. cerevisiae deletion strains, locus YLL041C, strain sdh2, active compounds read low",0.992
same,normalized growth,"S. cerevisiae deletion strains, locus YLR027C, strain aat2, active compounds read low",0.999
same,normalized growth,"S. cerevisiae deletion strains, locus YLR039C, strain RIC1, active compounds read low",0.996
same,normalized growth,"S. cerevisiae deletion strains, locus YLR058C, strain SHM2, active compounds read low",1
same,normalized growth,"S. cerevisiae deletion strains, locus YLR102C, strain apc9, active compounds read low",0.994
same,normalized growth,"S. cerevisiae deletion strains, locus YLR113W, strain HOG1, active compounds read low",0.847 (active)
same,normalized growth,"S. cerevisiae deletion strains, locus YLR221C, strain rsa3, active compounds read low",0.99
same,normalized growth,"S. cerevisiae deletion strains, locus YLR258W, strain gsy2, active compounds read low",0.996
same,normalized growth,"S. cerevisiae deletion strains, locus YLR262C, strain YPT6 (second series), active compounds read low",1.01
same,normalized growth,"S. cerevisiae deletion strains, locus YLR262C, strain YPT6, active compounds read low",1.07
same,normalized growth,"S. cerevisiae deletion strains, locus YLR268W, strain sec22, active compounds read low",0.993
same,normalized growth,"S. cerevisiae deletion strains, locus YLR320W, strain mms22, active compounds read low",0.991
same,normalized growth,"S. cerevisiae deletion strains, locus YLR330W, strain CHS5, active compounds read low",0.996
same,normalized growth,"S. cerevisiae deletion strains, locus YLR342W, strain FKS1 (second series), active compounds read low",0.972
same,normalized growth,"S. cerevisiae deletion strains, locus YLR342W, strain FKS1, active compounds read low",0.998
same,normalized growth,"S. cerevisiae deletion strains, locus YLR357W, strain rsc2, active compounds read low",0.99
same,normalized growth,"S. cerevisiae deletion strains, locus YLR370C, strain arc18, active compounds read low",1.01
same,normalized growth,"S. cerevisiae deletion strains, locus YLR371W, strain rom2, active compounds read low",0.966
same,normalized growth,"S. cerevisiae deletion strains, locus YLR384C, strain iki3, active compounds read low",0.988
same,normalized growth,"S. cerevisiae deletion strains, locus YLR418C, strain cdc73, active compounds read low",0.93
same,normalized growth,"S. cerevisiae deletion strains, locus YML016C, strain PPZ1, active compounds read low",0.978
same,normalized growth,"S. cerevisiae deletion strains, locus YML032C, strain rad52, active compounds read low",0.994
same,normalized growth,"S. cerevisiae deletion strains, locus YML120C, strain ndi1, active compounds read low",1
same,normalized growth,"S. cerevisiae deletion strains, locus YML124C, strain tub3, active compounds read low",0.994
same,normalized growth,"S. cerevisiae deletion strains, locus YMR058W, strain fet3, active compounds read low",1
same,normalized growth,"S. cerevisiae deletion strains, locus YMR078C, strain ctf18, active compounds read low",0.984
same,normalized growth,"S. cerevisiae deletion strains, locus YMR125W, strain sto1, active compounds read low",1
same,normalized growth,"S. cerevisiae deletion strains, locus YMR129W, active compounds read low",0.997
same,normalized growth,"S. cerevisiae deletion strains, locus YMR205C, strain PFK2, active compounds read low",1.01
same,normalized growth,"S. cerevisiae deletion strains, locus YMR223W, strain ubp8, active compounds read low",1
same,normalized growth,"S. cerevisiae deletion strains, locus YMR231W, strain pep5, active compounds read low",1
same,normalized growth,"S. cerevisiae deletion strains, locus YMR263W, strain SAP30, active compounds read low",0.999
same,normalized growth,"S. cerevisiae deletion strains, locus YMR307W, strain GAS1, active compounds read low",1.1
same,normalized growth,"S. cerevisiae deletion strains, locus YNL067W, strain RPL9B, active compounds read low",1.01
same,normalized growth,"S. cerevisiae deletion strains, locus YNL071W, strain lat1, active compounds read low",0.987
same,normalized growth,"S. cerevisiae deletion strains, locus YNL183C, strain NPR1, active compounds read low",0.829 (active)
same,normalized growth,"S. cerevisiae deletion strains, locus YNL209W, strain ssb2, active compounds read low",1
same,normalized growth,"S. cerevisiae deletion strains, locus YNL233W, strain BNI4, active compounds read low",1.01
same,normalized growth,"S. cerevisiae deletion strains, locus YNL248C, strain rpa49, active compounds read low",0.984
same,normalized growth,"S. cerevisiae deletion strains, locus YNL250W, strain rad50, active compounds read low",1.01
same,normalized growth,"S. cerevisiae deletion strains, locus YNL271C, strain bni1, active compounds read low",1.01
same,normalized growth,"S. cerevisiae deletion strains, locus YNL298W, strain CLA4, active compounds read low",0.983
same,normalized growth,"S. cerevisiae deletion strains, locus YNL307C, strain MCK1, active compounds read low",0.996
same,normalized growth,"S. cerevisiae deletion strains, locus YNL322C, strain KRE1 (second series), active compounds read low",1.02
same,normalized growth,"S. cerevisiae deletion strains, locus YNR049C, strain mso1, active compounds read low",1
same,normalized growth,"S. cerevisiae deletion strains, locus YNR052C, strain pop2, active compounds read low",0.981
same,normalized growth,"S. cerevisiae deletion strains, locus YOL012C, strain htz1",0.665
same,normalized growth,"S. cerevisiae deletion strains, locus YOL147C, strain pex11, active compounds read low",1
same,normalized growth,"S. cerevisiae deletion strains, locus YOR001W, strain rrp6, active compounds read low",1.01
same,normalized growth,"S. cerevisiae deletion strains, locus YOR061W, strain CKA2, active compounds read low",0.984
same,normalized growth,"S. cerevisiae deletion strains, locus YOR069W, strain VPS5, active compounds read low",0.999
same,normalized growth,"S. cerevisiae deletion strains, locus YOR070C, strain gyp1, active compounds read low",1
same,normalized growth,"S. cerevisiae deletion strains, locus YOR080W, strain dia2, active compounds read low",1
same,normalized growth,"S. cerevisiae deletion strains, locus YOR083W, strain WHI5, active compounds read low",1
same,normalized growth,"S. cerevisiae deletion strains, locus YOR106W, strain vam3, active compounds read low",0.976
same,normalized growth,"S. cerevisiae deletion strains, locus YOR136W, strain idh2, active compounds read low",1
same,normalized growth,"S. cerevisiae deletion strains, locus YOR144C, strain elg1, active compounds read low",0.99
same,normalized growth,"S. cerevisiae deletion strains, locus YOR184W, strain ser1, active compounds read low",0.989
same,normalized growth,"S. cerevisiae deletion strains, locus YOR231W, strain MKK1, active compounds read low",0.875
same,normalized growth,"S. cerevisiae deletion strains, locus YOR265W, strain rbl2, active compounds read low",0.991
same,normalized growth,"S. cerevisiae deletion strains, locus YOR270C, strain vph1, active compounds read low",0.974
same,normalized growth,"S. cerevisiae deletion strains, locus YOR290C, strain snf2, active compounds read low",0.989
same,normalized growth,"S. cerevisiae deletion strains, locus YOR316C, strain cot1, active compounds read low",0.997
same,normalized growth,"S. cerevisiae deletion strains, locus YPL051W, strain arl3, active compounds read low",1.01
same,normalized growth,"S. cerevisiae deletion strains, locus YPL055C, strain LGE1, active compounds read low",1
same,normalized growth,"S. cerevisiae deletion strains, locus YPL078C, strain atp4, active compounds read low",1
same,normalized growth,"S. cerevisiae deletion strains, locus YPL106C, strain sse1, active compounds read low",0.964
same,normalized growth,"S. cerevisiae deletion strains, locus YPL240C, strain hsp82, active compounds read low",0.976
same,normalized growth,"S. cerevisiae deletion strains, locus YPL256C, strain CLN2, active compounds read low",0.905
same,normalized growth,"S. cerevisiae deletion strains, locus YPR119W, strain clb2, active compounds read low",0.988
same,normalized growth,"S. cerevisiae deletion strains, locus YPR141C, strain kar3, active compounds read low",1.02
same,normalized growth,"S. cerevisiae deletion strains, locus YPR163C, strain tif3, active compounds read low",0.995
same,normalized growth,"S. cerevisiae deletion strains, locus YPR167C, strain met16, active compounds read low",0.991
same,normalized growth,"S. cerevisiae deletion strains, strain wtn01, active compounds read low",0.985
same,normalized growth,"S. cerevisiae strains, strain wild type, active compounds read low",1
